# From PubChem
# The list is not random: actives were taken first. Their share in the collection is about 2.3%.
# CHO-K1 Ca ag – M1 agonist counterscreen hit in parental CHO-K1 cells. Fluo-8 calcium fluorescence; scaled to maximal ATP response, vehicle zero. activation, % at 3 µM. 360,000 tested, 0.48% active. AID 602248; in the data active = activation above about 15%;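 note: untransfected CHO-K1 host cells lacking M1 receptor as counterscreen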
# M1 ag – human M1 muscarinic receptor agonism. P11229. AID 588814. activation, % at 3 µM. 360,000 tested, 0.33% active. CHO-K1 hM1, Fluo-8 calcium fluorescence, agonist mode; 0% DMSO, 100% acetylcholine EC100;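 active = activation above the run's mean compound activation plus 3 SD, cut at about 16% in these data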;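 note: peak over basal fluorescence ratio within a 140 s kinetic read after compound addition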
# Target sequence (P11229 whole entry, looked up): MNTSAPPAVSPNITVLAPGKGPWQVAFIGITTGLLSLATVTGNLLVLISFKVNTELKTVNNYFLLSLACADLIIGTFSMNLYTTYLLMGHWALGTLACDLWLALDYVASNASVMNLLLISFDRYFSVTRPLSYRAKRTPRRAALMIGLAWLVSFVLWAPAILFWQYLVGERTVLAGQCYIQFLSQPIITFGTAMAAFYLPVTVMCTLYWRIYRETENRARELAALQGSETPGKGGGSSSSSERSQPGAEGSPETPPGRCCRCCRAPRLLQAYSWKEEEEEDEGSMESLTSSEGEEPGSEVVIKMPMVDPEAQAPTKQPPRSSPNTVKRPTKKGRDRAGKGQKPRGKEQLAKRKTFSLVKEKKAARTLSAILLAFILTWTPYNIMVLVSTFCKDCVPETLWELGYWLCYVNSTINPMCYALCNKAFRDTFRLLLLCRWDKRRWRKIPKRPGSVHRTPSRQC
# CHO-K1 Ca antag – counter-screen for M1 antagonists: effect in parental CHO-K1 cells | ATP-induced calcium, Fluo-8 fluorescence | inhibition, % at 3 µM | 360,000 tested, 0.6% active;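 active = inhibition above a per-plate cutoff, the plate's mean sample inhibition plus 3 SD, cut at about 24% in these data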;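 note: 0% = DMSO plus EC80 ATP and 100% = DMSO alone without ATP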
# CHO-K1 Ca PAM – M1 PAM counterscreen hit in parental CHO-K1 cells. activation, % at 3 µM. AID 602247. 360,000 tested, 0.02% active. ATP EC20, Fluo-8 calcium fluorescence; 0% at ATP EC20, 100% at ATP max;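 active = activation above the run cutoff, the mean activation of all test compounds plus 3 SD, cut at about 40% in these data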;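 note: peak over basal fluorescence ratio in a 140 s read after ATP addition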
# M1 antag – human CHRM1 antagonism; AID 588852; inhibition, % at 3 µM; CHO-K1 hM1, Fluo-8 calcium fluorescence, ACh EC80 antagonist; 360,000 tested, 1.3% active; P11229;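 active = percent inhibition above its own plate's cutoff, namely the mean of that plate's compound wells plus 3 SD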;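 note: peak over basal fluorescence ratio during 140 s after agonist addition; 0% = ACh EC80 plus DMSO and 100% = DMSO alone without agonist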
# M1 PAM – positive allosteric modulators of human M1 muscarinic receptor; P11229; CHO-K1 hM1, Fluo-8 calcium fluorescence, ACh EC20; 0% = ACh EC20, 100% = maximal ACh; activation, % at 3 µM; 360,000 tested, 0.088% active; AID 588819; in the data active = activation above about 19%, passing the limit was not always enough
# Active calls of the source: *.
SMILES,CHO-K1 Ca ag,M1 ag,CHO-K1 Ca antag,CHO-K1 Ca PAM,M1 antag,M1 PAM
CCN(CC)CCNC(=O)c1ccc(NC(=O)c2cccc(S(=O)(=O)N(C)C3CCCCC3)c2)cc1,0,-8,-15,10,100*,-30
O=C(NCc1ccc(F)cc1)c1cc(C2CCCCN2S(=O)(=O)Cc2ccccc2)on1 (stereo not drawn),3,-7,3,11,0,-5
CCCCN1C(=O)/C(=C/C=C2\Oc3ccccc3N2CC)SC1=S,15*,28*,22,2,43*,-8
Cc1ccccc1COc1cccn2c(N(C)C(=O)CCC3CCCC3)c(C)nc12,5,-5,-7,1,39*,-30
S=C(NCc1ccc(Cl)cc1)Nc1ccccc1,9,-3,1,10,2,-8
Cc1cccc2c1N(CCCOc1ccccc1)C(=O)C2=O,0,20*,3,6,-12,13
Cc1cc(O)ccc1C1(c2ccc(O)cc2C)OC(=O)c2ccccc21,6,15,13,10,-27,6
CC(C)c1nnc(NC(=O)C2CCCN2C(=O)Nc2cccc(Cl)c2)s1 (stereo not drawn),0,-2,-12,16,-14,8
COc1ccc(S(=O)(=O)N2CCOCC2)cc1NC(=O)CSc1n[nH]c(C(C)C)n1,0,-7,4,15,-2,12
Cc1cccn2cc(CNC(=O)C3CCCCC3)nc12,19*,-4,14,0,0,3
CN(CC(=O)Nc1ccccc1Cl)C(=O)Cn1cnc2ccc(Cl)cc2c1=O,1,0,-28,19,-13,12
COc1ccc(C)c2sc(N3CCCC3)nc12,0,-5,-1,-1,2,-3
COc1cccc(NC(=O)Nc2nc(-c3ccc(OC)c(OC)c3)cs2)c1,11,3,18,-27,31*,-13
CN(C)C1=NCCN1CCCCc1ccccc1,0,-14,-6,20,20,-15
Cc1ccc(NC(=O)C2(S(=O)(=O)c3ccc(Cl)cc3)CC2)c(Br)c1,0,-3,-15,3,1,1
O=C1CC(=C(c2ccccc2)c2ccccc2)C(=O)N1CCCCN1CCN(c2cccc(Cl)c2)CC1,0,7,-2,11,39*,-8
Cc1ccc(OCCCN2C(=O)C(=O)c3cccc(C)c32)cc1,1,14,-8,21,-12,11
O=S(=O)(c1ccccc1)N1CCN(S(=O)(=O)c2ccccc2)C1,1,-3,1,-1,2,-2
COC(=O)c1c(C)[nH]c(C(=O)OC(C)C(=O)NC2CCCCC2C)c1C (stereo not drawn),0,8,-7,-9,-13,26*
O=C(Cn1nc(C(=O)O)c2ccccc2c1=O)Nc1cccc(S(=O)(=O)N2CCOCC2)c1,1,-5,-18,26,-2,9
CC[C@H](C)[C@H]1CNC(=S)N1CC1CCN(CCCCc2ccccc2)CC1,1,-11,-5,1,71*,-31
COc1ccc(OC)c(S(=O)(=O)N2CCC(C(=O)NCc3ccncc3)CC2)c1,1,2,-13,15,1,3
CN(C)C(=O)CSc1nnc(-c2cc(-c3cccs3)nc3ccccc23)o1,1,-1,27*,-2,-3,6
CCOC(=O)N1CCN(C(=O)c2ccc3c(=O)n(CCOC)c(=O)[nH]c3c2)CC1,0,-5,12,-8,28*,-8
c1ccc(Cc2noc(CN3CCCN(C4Cc5ccccc5C4)CC3)n2)cc1,4,-6,-4,9,100*,-24
SMILES,CHO-K1 Ca ag,M1 ag,CHO-K1 Ca antag,CHO-K1 Ca PAM,M1 antag,M1 PAM
Cc1c(CCNC=O)cc(C)c2c3c(oc12)CCCC3,0,-4,-16,10,-3,-1
CC1CCCN1CC#CC(O)(c1ccccc1)c1ccccc1 (stereo not drawn),0,-9,-6,6,100*,-28
CN1CCN(NC(=O)c2cc(-c3cccc(Cl)c3)nc3ccccc23)CC1,2,-3,-10,20,-8,13
COc1ccc(Cc2nc3ccccc3[nH]2)cc1OC,0,-6,47*,-3,5,2
COc1ccc(OCC(=O)Nc2ccc3c(c2)nc(CCN2CCN(c4ccccn4)CC2)n3C)cc1,5,-3,4,2,64*,-29
CC(NC(=O)C1CCN(Cc2ccc(Oc3ccccc3)cc2)CC1)c1cccc2ccccc12 (stereo not drawn),8,-2,-4,20,2,0
COC(=O)c1ccc2nccnc2c1,0,-1,-10,23,12,-5
COc1ccc(CN2CCCC(C(=O)c3ccc(SC)cc3)C2)cc1Cn1cccn1 (stereo not drawn),2,-4,18,-19,88*,-25
O=S(=O)(c1ccc(N2CCN(c3ccc(F)cc3)CC2)cc1)N1CCCC1,0,-4,-3,2,-8,7
Cc1ccc(-n2c(-c3cccnc3)n[nH]c2=S)c(C)c1,0,-2,26*,-6,1,7
CCN(CC)CCOC(=O)C(Cc1ccco1)Cc1cccc2ccccc12 (stereo not drawn),6,-5,-5,13,59*,-25
COc1cc(/C=C2\S/C(=N/S(=O)(=O)c3ccc(C)cc3)NC2=O)c([N+](=O)[O-])cc1OC,2,1,1,9,-4,6
O=C1c2ccccc2C(=O)c2c(/C=C/N3CCCCC3)ccnc21,5,-8,-4,15,3,-8
CC(C)(CNC(=S)NCCc1ccccc1)CNC(=S)NCCc1ccccc1,12,-2,28*,-10,18,-10
CCN1CCN(c2ccc(S(=O)(=O)N3CCCCC3)cc2NC(=O)Cc2ccccc2)CC1,1,-6,7,-26,4,1
